Measured values taken from PubChem BioAssay (EPA / NIEHS).
Activity calls are given as the source filed them. The calls were made as follows: active = hit-call score of the fitted dose curve at least 0.9, where 1 is the maximum; inactive = score below 0.9.

Read-out: ABC Transporter (ABCC3), ABCC3 (gene 8714)
Assay: LTEA_HepaRG_ABCC3: Life Technologies and Expression Analysis (LTEA) Assay for ABC Transporter (ABCC3) using HepaRG (AID 2283462)
Settings: mRNA level, 48 h; actives raise or lower the signal
Protocol: LTEA_HepaRG is a cell based, multiplexed-readout assay that uses HepaRG, a human liver cell line, with measurements taken at 48 hours after chemical dosing on a 96-well plate.LTEA_HepaRG_ABCC3 is one of 102 assay component(s) measured in the LTEA HepaRG cell culture assay. It is a marker of NR mediated transport.Data from the assay component LTEA_HepaRG_ABCC3 was analyzed into 1 endpoint. This assay endpoint, LTEA_HepaRG_ABCC3, was analyzed with bidirectional fitting relative to DMSO as the negative control and baseline of activity. Using a type of inducible reporter, measures of mRNA induction for gain or loss-of-signal activity can be used to understand regulation of transcription factor activity. To generalize the intended target to other relatable targets, this assay endpoint is annotated to the transporter intended target family, where the subfamily is ABC transporter.
A total of 1060 chemcials from the ToxCast library were tested in eight-point concentration-response experiments. Cell culture and cytotoxicity assays were conducted at Thermo Fisher Scientific's Custom Services facility (Madison, WI). A single lot of human HepaRG cells (Thermo Fisher Scientific, Frederick, MD) was used for the cell culture experiments. 96-well format collagen type I coated plates of human HepaRG cells were prepared using established methods. Briefly, cryopreserved HepaRG cells were thawed, plated at a density of approximately 100,000 cells/well in HepaRG Thaw, Plate, and General Purpose media (HPRG770, Thermo Fisher Scientific), and incubated for 48 hours. 0.5% DMSO was selected as vehicle control to balance the requisite need of DMSO in HepaRG cultures to maintain differentiation (for example, baseline metabolism, proportions of hepatocytes vs. cholangiocytes), while enabling further hepatic receptor pathway activation (for example, PXR and CAR) in response to chemical exposure. 48 hours after plating, the culture medium was replaced with HepaRG Serum-Free Incudtion Media. Cells were exposed to each test chemical in duplicate and maintained in CO2 incubators for another 48 hours. Chemical plates were thawed to room temperature and 200x concentrations of treatment groups were prepared. 8-point conentration-reponse curves were made with the highest exposure at 100 uM, followed by half-log dilutions, all in 0.5% DMSO. Each test plate contained variouse controls, induction positive controls (1mM phenobarbital), cytotoxicity positive controls ([…] aflatoxin B1), vehicle controls (0.5% DMSO), and total lysis controls (0.5% DMSO). Cell morphology images were taken using an Essen IncuCyte FLR automated microscope, with six 96-well plates imaged in about 24 minutes. Images were captured and exported and JPEG files. Spent culture media was transfered to black-well plates for the LDH assay, and remaining media was sorted at -80 C for later use. Cells were treated with RLT buffer and frozen until shipped for gene expression analysis. Total RNA was isolated from the cell suspension in 75 uL of Buffer RLT (Qiagen, Germantown, MD 20874) by Quintiles/Expression Analysis (Durham, NC) using a custom isolation procedure. Total RNA from each plate well was transferred to a preamplification plate. Fluidigm's 96.96 Dynamic ArrayTM (Fluidigm, Amsterdam, the Netherlands) technology was used for gene expression analyses by quantitative reverse transcription polymerase chain reaction (qRT-PCR, performed by Quintiles/Expression Analysis, Durham, NC)89. Standard TaqManTM Assays (Applied Biosystems/ThermoFisher Scientific, Foster City, CA) were used to assess the expression of 93 genes selected based on their selectivity and sensitivity to important hepatic receptors known to be modulated by environmental chemicals; importance in human hepatocyte functionality; and hepatotoxicity. […]

| Compound | outcome | AC50 |
| --- | --- | --- |
| NC(=O)NO | inactive | – |
| COCCOCCOCCOC | inactive | – |
| CC(C)CC(C)(O)C#CC(C)(O)CC(C)C (stereo not given) | inactive | – |
| O=C1OC(=O)C2C3C=CC(C3)C12 (stereo not given) | inactive | – |
| COC(=O)c1c(Cl)c(Cl)c(C(=O)OC)c(Cl)c1Cl | inactive | – |
| CCOCCO | inactive | – |
| CC(C)CCO | inactive | – |
| Cc1ccc(S(=O)(=O)O)cc1C | inactive | – |
| CC(C)(O)c1coc(S(=O)(=O)NC(=O)Nc2c3c(cc4c2CCC4)CCC3)c1 | inactive | – |
| O=C(O)c1cc(N=Nc2ccc(S(=O)(=O)Nc3ccccn3)cc2)ccc1O | inactive | – |
| CC[C@H]1OC(=O)[C@H](C)[C@@H](O[C@H]2C[C@@](C)(OC)[C@@H](O)[C@H](C)O2)[C@H](C)[C@@H](O[C@@H]2O[C@H](C)C[C@H](N(C)C)[C@H]2O)[C@](C)(O)C[C@@H](C)C(=O)[C@H](C)[C@@H](O)[C@]1(C)O | inactive | – |
| O=C(O)c1cccc(Oc2ccccc2)c1 | inactive | – |
| CC(C)CCCCCCCOC(=O)CCCCC(=O)OCCCCCCCC(C)C | inactive | – |
| CC[C@H]1CC[C@H](NCc2cc3c(cc2OC)[C@H]2C[C@H]2C(=O)N3C)[C@H](c2ccccc2)N1 | inactive | – |
| CNS(=O)(=O)c1cc(C(=O)N2CCC(CCN3C4CCC3CC(n3c(C)nc5ccccc53)C4)(c3cccc(F)c3)CC2)c(Cl)cc1F (stereo not given) | – | 12.5 µM (active) |
| CCCC(=O)OCC | inactive | – |
| O=C(O)CCN(C1(C(=O)NO)CCCC1)S(=O)(=O)c1ccc(Oc2ccc(F)cc2)cc1 | inactive | – |
| CC/C(=C\C(=N/O)C(N)=O)C(C)[N+](=O)[O-] (stereo not given) | inactive | – |
| COc1cccc(-c2ccc(/C=C\CN3CCCCCC3)cc2Cl)c1 | – | 75.9 µM (active) |
| O=C(NS(=O)(=O)/C=C/c1ccccc1)c1ccc(F)cc1Cl | inactive | – |

| Compound | outcome | AC50 |
| --- | --- | --- |
| Nc1ccc(Nc2ccccc2)cc1 | inactive | – |
| Fc1ccccc1[C@@H](F)COC1CCC(Nc2ncnc3[nH]ncc23)CC1 (stereo not given in full) | inactive | – |
| CCOCCOCCOCCO | inactive | – |
| CCn1nc(Cc2ccccc2)cc1C1CCN(C[C@H]2C[C@H](N(C)[C@@H](C(=O)O)C(C)C)C[C@@H]2c2cccc(F)c2)CC1 | – | 50 µM (active) |
| CCCCCCCCCCCCCCCO | inactive | – |
| CNCc1ccc(NC(=O)c2c[nH]c3c2C(=O)CCC3)cc1 | inactive | – |
| O=c1n(CC2CO2)c(=O)n(CC2CO2)c(=O)n1CC1CO1 (stereo not given) | inactive | – |
| CCN(C(=O)c1cc(C)cc(OC[C@H](C)Nc2ccncc2)c1)C(C)C | – | 33.8 µM (active) |
| Clc1nc(Cl)c(Cl)c(Cl)c1Cl | inactive | – |
| CCC(C)(C)C(=O)O[C@H]1C[C@@H](C)C=C2C=C[C@H](C)[C@H](CC[C@@H]3C[C@@H](O)CC(=O)O3)[C@H]21 | inactive | – |
| CC1=CC(=O)CC(C)(C)C1 | inactive | – |
| O=C(CCCCCCCCc1cccnc1)N1CCC(C=C(c2ccccc2)c2ccccc2)CC1 | inactive | – |
| CC(C)c1cccc(C(C)C)c1N1C(=O)c2ccc(O)cc2C1=O | – | 84.3 µM (active) |
| CC1(C)C(=O)N(Br)C(=O)N1Br | inactive | – |
| CC(=O)OCCC(C)C | inactive | – |
| CC[C@H](C)C(=O)O[C@H]1C[C@@H](C)C=C2C=C[C@H](C)[C@H](CC[C@@H]3C[C@@H](O)CC(=O)O3)[C@H]21 | inactive | – |
| CCOC(=O)CC(CC(=O)OCC)(OC(C)=O)C(=O)OCC | inactive | – |
| Nc1cccc(N)c1 | inactive | – |
| Cn1c(=O)c2c(ncn2C)n(C)c1=O | inactive | – |
| Nc1nc2ncc(CNc3ccc(C(=O)N[C@@H](CCC(=O)O)C(=O)O)cc3)nc2c(=O)[nH]1 | inactive | – |
